Compound activity (PubChem)
Rows were chosen to be rich in hits. Some 2% of all compounds tested hit in one or more screens of this group.
HTT ATP protect = protects HTT-Q103 PC12 cells, measured by ATP | PC12 HTT-Q103 induced, cytoprotection, ATP luminescence, 40 h | Potency, µM (doses to about 56.4 µM), hits mostly activators | actives 0.14% (n = 230,000); further: nearly all actives have a fitted effect of over 45% in size
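Readout: ATPlite luminescence (ATP level). Model: stable PC12, inducible Htt exon1 Q103-GFP. Inducer: tebufenozide, 100 nM final. Compounds: dose series. No G418 in medium.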
TRb-SRC2 inh = TRbeta-SRC2 interaction inhibition. P10828. TRbeta-SRC2 peptide binding, fluorescence polarization; receptor liganded with 1 µM T3. Potency, µM (doses to about 106 µM), usual class: inhibitors. actives 0.065% (n = 280,000). AID 1469; further: nearly all actives have a fitted effect of over 50% in size
Target sequence (P10828 whole entry, looked up): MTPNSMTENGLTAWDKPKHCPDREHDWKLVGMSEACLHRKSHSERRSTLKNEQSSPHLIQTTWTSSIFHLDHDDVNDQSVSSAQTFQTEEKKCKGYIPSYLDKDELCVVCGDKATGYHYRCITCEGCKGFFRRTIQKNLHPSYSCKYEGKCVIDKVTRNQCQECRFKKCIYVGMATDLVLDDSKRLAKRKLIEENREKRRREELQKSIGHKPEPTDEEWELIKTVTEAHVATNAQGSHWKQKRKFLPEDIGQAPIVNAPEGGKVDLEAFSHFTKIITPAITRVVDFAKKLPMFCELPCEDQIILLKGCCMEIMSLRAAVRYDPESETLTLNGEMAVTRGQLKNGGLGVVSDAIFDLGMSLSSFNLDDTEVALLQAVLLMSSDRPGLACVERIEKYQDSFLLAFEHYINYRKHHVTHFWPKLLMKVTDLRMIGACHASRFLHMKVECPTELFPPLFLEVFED
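Read-out is fluorescence polarization (555 nm excitation, 632 nm emission) of a Texas Red SRC2 coactivator peptide; loss of signal reflects blocked binding to human TRb ligand-binding domain in the presence of 1 uM T3.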
KDM4E inh = JMJD2E (human) inhibition; B2RXH2; JMJD2E catalytic domain, FDH-coupled NADH fluorescence (FDH is formaldehyde dehydrogenase); Potency, µM (top dose mostly 57.1 µM), most hits filed as inhibitors; actives 1.6% (n = 230,000); AID 2147; active means well fitted inhibition curve with a large enough effect, not every such curve was filed as active; inconclusive means small, poorly fitted or top-dose-only effect, or another doubt; inactive means no such curve, though single readings can be large or run the other way; further: nearly all actives have a fitted effect of over 50% in size
HTT aggregate = inhibitors of mutant huntingtin aggregate formation in PC12 cells; PC12 HttQ103-GFP aggregates, Acumen cytometry, 40 h; Potency, µM (doses to about 46.1 µM), hits mostly inhibitors; actives 1.1% (n = 220,000); further: nearly all actives have a fitted effect of over 60% in size
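Aggregate formation scored by laser-scanning cytometer (488 excitation, 500–530 emission) in lysed PC12 cells expressing Q103-GFP after 100 nM tebufenozide induction; library tested in dose series, with ATPLite reagent added in the multiplex.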
FBPA coupling cs = counter-screen for Giardia aldolase inhibitors: coupling enzyme system; coupling enzyme system counterscreen, AmpLite Red fluorescence; activity change, negative = inhibition, % at 58.2 µM, hits read low; actives 0.67% (n = 290,000); in the data active means activity change below about -30%
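First, compound is pin-transferred into glyceraldehyde-3-phosphate coupling-enzyme reagent at 57.5 uM final and held 10 min at RT. Next, substrate, coupling system and AmpLite Red are added. After 20 min RT, fluorescence (525/598 nm) is read.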
TexasRed fluor = Texas Red fluorescence interference in TRb-SRC2 counter-screen | TRb/SRC2 Texas Red total fluorescence interference | Potency, µM (series often up to 106 µM) | actives 0.29% (n = 280,000); active means well fitted curve in either direction with a large enough effect; inconclusive means small, poorly fitted or top-dose-only effect
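Human TRb ligand-binding domain at 0.6 uM with 20 nM Texas Red SRC2 peptide in Tris buffer containing 1 uM T3 and 5% DMSO, incubated with compound 5 h at ambient temperature. Total fluorescence (555/632 nm) calculated as parallel + 2 × perpendicular.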
Numbers stand for hits; [ ] = dose if it differs, or a comment. Unless noted, the call rests on the fitted dose curve; in most records, active means well fitted curve in the direction sought with a large enough effect; inconclusive means small, poorly fitted or top-dose-only effect, or another doubt; inactive means no such curve, though single readings can be large; an effect the other way counts as inactive or inconclusive.

`COc1ccc(/C=C/c2nc(C#N)c(N3CCC(C)CC3)o2)cc1OC` gave TRb-SRC2 inh inactive and TexasRed fluor inactive.
Screening COc1cc2c(cc1OC)[C@H](C)N(CC1C(=O)O[C@@H]3C[C@@]4(C)CCC[C@H](C)[C@@]45OC5[C@H]13)CC2 (some centres undefined) returned HTT ATP protect 8.9µM, TRb-SRC2 inh inactive, KDM4E inh inactive, FBPA coupling cs inactive and TexasRed fluor inactive.
Screening CCOC(=O)/C(=C\c1ccccc1)NC(=O)c1ccccc1 returned HTT ATP protect inactive[10 µM], TRb-SRC2 inh inactive, KDM4E inh inactive, HTT aggregate inactive[9.22 µM], FBPA coupling cs inactive and TexasRed fluor inactive.
CN(C)CCNC(=O)C1CCN(c2ncnc3c2nc2n3CCCCC2)CC1 was read as TRb-SRC2 inh inactive and TexasRed fluor 25.1µM[quencher].
CCC(=O)c1ccc(OCC(O)Cn2c(C)nc3ccccc32)cc1 (centres undefined) was read as HTT ATP protect inactive[10 µM], TRb-SRC2 inh inactive, KDM4E inh inactive, HTT aggregate 11µM, FBPA coupling cs inactive and TexasRed fluor inactive.
O=C(N/N=C(\c1ccccc1)c1ccccn1)c1cccc([N+](=O)[O-])c1 was read as HTT ATP protect inactive, TRb-SRC2 inh inactive, KDM4E inh inactive, HTT aggregate 6.3µM, FBPA coupling cs inactive and TexasRed fluor inactive.
`CC(Nc1cccc2ccccc12)C(=O)N/N=C/c1ccc([N+](=O)[O-])cc1` (centres undefined) gave HTT ATP protect inactive[10 µM], TRb-SRC2 inh inactive, KDM4E inh inactive, HTT aggregate inconclusive, FBPA coupling cs -46 and TexasRed fluor inactive.
`CCc1cccc(NC(=O)Cn2c(-c3ccc(F)cc3)cc(C(C)=O)c2C)c1` gave TRb-SRC2 inh inactive and TexasRed fluor inactive.
Cc1ccccc1OCc1ccc(-c2nc(C#N)c(N3CCN(c4ccccc4)CC3)o2)o1 was read as TRb-SRC2 inh inactive and TexasRed fluor 4µM[quencher].
Screening COC(=O)c1ccc(Nc2ncnc3c2nc2n3CCCC2)cc1 returned TRb-SRC2 inh inactive and TexasRed fluor 17.8µM[quencher].
Screening NC(C(=O)O)c1cc(O)cc(O)c1 (centres undefined) returned HTT ATP protect inactive, TRb-SRC2 inh inactive and TexasRed fluor inactive.
Screening CC1CC=CC2C1C(=O)N(Cc1ccccc1)C2c1cccc([N+](=O)[O-])c1 (centres undefined) returned TRb-SRC2 inh inactive, FBPA coupling cs inactive and TexasRed fluor inactive.
CN(C)S(=O)(=O)c1cccc(-n2sc3ccccc3c2=O)c1 was read as HTT ATP protect inactive[10 µM], TRb-SRC2 inh inactive, KDM4E inh 3.5µM, HTT aggregate inactive, FBPA coupling cs inactive and TexasRed fluor inactive.
CCOc1ccc(CCNC(=O)CCn2c(=O)c3cccn3c3cccnc32)cc1 was read as TRb-SRC2 inh inactive and TexasRed fluor inactive.
For CCOc1ccc(C2c3[nH]c4ccccc4c3CCN2C(=O)CSc2ccccc2)cc1 (centres undefined) the results were TRb-SRC2 inh inactive and TexasRed fluor 2.8µM[quencher].
For CCCCCCCCCCCCC/C=C/[C@@H](O)[C@H](CO)NCCCCCCCC the results were HTT ATP protect inactive, TRb-SRC2 inh inactive, KDM4E inh inconclusive, FBPA coupling cs inactive and TexasRed fluor inactive.
Screening COC1C=CO[C@@]2(C)Oc3c(C)c(O)c4c(O)c(c(C=NN5CCN(C)CC5)c(O)c4c3C2=O)NC(=O)/C(C)=C\C=CC(C)C(O)[C@@H](C)C(O)C(C)[C@H](OC(C)=O)C1C (some centres undefined) returned HTT ATP protect inactive, TRb-SRC2 inh inactive, KDM4E inh 12.6µM, HTT aggregate inactive, FBPA coupling cs inactive and TexasRed fluor inactive.
Screening Cc1ccc(CNC(=O)CCS(=O)(=O)c2cccc3nonc23)cc1 returned HTT ATP protect inactive, TRb-SRC2 inh inactive, KDM4E inh inactive, HTT aggregate inactive, FBPA coupling cs inactive and TexasRed fluor inactive.
`CC(=O)Nc1ccccc1-c1nc2ccccc2n(C(C)C(=O)Nc2cccc(C)c2C)c1=O` (centres undefined) gave TRb-SRC2 inh inactive and TexasRed fluor inactive.
Screening CCOc1ccc(C2C(=O)N(C3CCCCCC3)CC(=O)N2Cc2ccccc2)cc1OC (centres undefined) returned TRb-SRC2 inh inactive and TexasRed fluor inactive.
CCN1C(=O)CC(N2CCN(c3ccc(C(=O)c4ccccc4)cc3)CC2)C1=O (centres undefined) was read as HTT ATP protect inactive, TRb-SRC2 inh inactive, KDM4E inh inactive, HTT aggregate 11.2µM, FBPA coupling cs inactive and TexasRed fluor inactive.
For CCCC[C@H](NC(C)=O)C(=O)N[C@H]1CC(=O)NCCCC[C@@H](C(N)=O)NC(=O)[C@H](Cc2c[nH]c3ccccc23)NC(=O)[C@H](CCCN=C(N)N)NC(=O)[C@@H](Cc2ccccc2)NC(=O)[C@H](Cc2cnc[nH]2)NC1=O the results were TRb-SRC2 inh inactive, FBPA coupling cs inactive and TexasRed fluor inactive.
Cc1cc(C)c(O)c(N)c1 was read as HTT ATP protect inactive[10 µM], TRb-SRC2 inh inactive, KDM4E inh 15.8µM, HTT aggregate inactive[9.22 µM], FBPA coupling cs inactive and TexasRed fluor inactive.
`N#Cc1nc(-c2ccc(F)cc2)oc1NCCN1CCOCC1` gave HTT ATP protect inactive[10 µM], TRb-SRC2 inh inactive, KDM4E inh inconclusive, HTT aggregate inactive, FBPA coupling cs inactive and TexasRed fluor inactive.
COc1ccc(C2c3c(oc4ccccc4c3=O)C(=O)N2c2ccccn2)cc1OC (centres undefined) was read as HTT ATP protect inactive, TRb-SRC2 inh inactive, KDM4E inh inactive, HTT aggregate inactive[9.22 µM], FBPA coupling cs inactive and TexasRed fluor inactive.
CC1(C)Cc2c(c(N3CCOCC3)nc3snc(N)c23)CO1 was read as HTT ATP protect inactive, TRb-SRC2 inh inactive, KDM4E inh inconclusive, HTT aggregate 25µM, FBPA coupling cs inactive and TexasRed fluor inactive.
`COc1ccc(C(C[N+](=O)[O-])c2c(C)[nH]n(-c3ccccc3)c2=O)cc1` (centres undefined) gave FBPA coupling cs -39.1.
For O=C(NC(NC1CCS(=O)(=O)C1)C(=O)c1cccs1)c1ccccc1 (centres undefined) the results were HTT ATP protect inactive[10 µM], TRb-SRC2 inh inactive, KDM4E inh inactive, HTT aggregate inactive, FBPA coupling cs inactive and TexasRed fluor inactive.
`COc1ccc2ccccc2c1/C=C\C(=O)c1ccccc1` gave HTT ATP protect inactive[10 µM].
Screening Cc1cccc(N2CCN(C(c3cccs3)c3nnnn3C(C)(C)C)CC2)c1C (centres undefined) returned HTT ATP protect inactive[10 µM], TRb-SRC2 inh inactive, KDM4E inh inactive, HTT aggregate 11µM, FBPA coupling cs inactive and TexasRed fluor inactive.
Screening COc1ccc(-n2c(C)c(C(C)=O)c(C(C)=O)c2C)cc1OC returned HTT ATP protect inactive, TRb-SRC2 inh inactive, KDM4E inh inactive, HTT aggregate inactive, FBPA coupling cs inactive and TexasRed fluor inactive.
`CN(C(=O)CSc1nnc(-c2ccc(F)cc2)c2ccccc12)C1CCS(=O)(=O)C1` (centres undefined) gave HTT ATP protect inactive[10 µM], TRb-SRC2 inh inactive, KDM4E inh inactive, HTT aggregate inconclusive, FBPA coupling cs inactive and TexasRed fluor inactive.
For COc1ccc(C(=O)C2C3C4COC(O4)C(=O)C3C3C=Cc4ccccc4N32)c(OC)c1 (centres undefined) the results were HTT ATP protect inactive[1.9 µM], TRb-SRC2 inh 7.08µM, KDM4E inh inconclusive, FBPA coupling cs inactive and TexasRed fluor 22.4µM[fluorescent].
Screening O=C(N/N=C/c1ccc(O)cc1)c1cc[n+](Cc2ccccc2)cc1 returned HTT ATP protect inactive[10 µM], TRb-SRC2 inh inactive, KDM4E inh inactive, HTT aggregate inactive, FBPA coupling cs inactive and TexasRed fluor inactive.
